Data: the antibiotic and cytotoxicity screens of Wong et al. (2023)
About 3,300 (8.5%) of roughly 39,000 compounds were called active. Many of the other results were omitted from the sample, so actives are more common in it than they were.

Each molecule was assayed on HepG2 (assay: cytotoxicity call (relative viability < 0.9)). Details: 10 µM.
For `NC(=O)c1cc2ccccc2nc1C(N)=O`, the cytotoxicity call was “inactive”.
In the case of `COc1ccc(NC(=O)N(C)C[C@H]2OCCCC[C@H](C)Oc3ccc(NC(=O)C4CCCCC4)cc3C(=O)N([C@H](C)CO)C[C@@H]2C)cc1`, the cytotoxicity call was “inactive”.
For `C[C@@H]1CN([C@H](C)CO)S(=O)(=O)c2ccc(-c3ccc(F)cc3)cc2O[C@@H]1CN(C)C(=O)C1CCOCC1`, the cytotoxicity call was “inactive”.
`C[C@H](CO)N1C[C@H](C)[C@@H](CN(C)Cc2ccc(-c3ccccc3)cc2)Oc2ccc(NS(=O)(=O)c3ccccc3)cc2CC1=O` was tested, and the cytotoxicity call was “inactive”.
`O=C(CN1C(=O)c2cccc3cccc(c23)C1=O)N1CCN(CCN2C(=O)[C@@H]3[C@@H](C2=O)[C@@H]2C=C[C@@H]3C2)CC1` was tested, and the cytotoxicity call was “inactive”.
With `C[C@@H]1CCCCO[C@@H](CN(C)C(=O)CCCN(C)C)[C@@H](C)CN([C@@H](C)CO)C(=O)c2cc(NC(=O)Nc3ccc(C(F)(F)F)cc3)ccc2O1` the cytotoxicity call was “inactive”.
In the case of `O=C1N[C@H](Cc2c[nH]c3ccccc23)COC(=O)[C@H](Cc2ccc(F)cc2)CC=CC[C@@H]1CC(=O)N(CCO)Cc1ccccc1`, the cytotoxicity call was “inactive”.
For `N=C(N=C(N)N)NCCc1ccccc1`, the cytotoxicity call was “active”.
With `C[C@@H]1CCCCO[C@H](CN(C)Cc2ccncc2)[C@@H](C)CN([C@@H](C)CO)C(=O)c2cc(NC(=O)Nc3ccc(F)cc3)ccc2O1` the cytotoxicity call was “inactive”.
`CN(C)CCOC(C)(c1ccccc1)c1ccccn1.O=C(O)CCC(=O)O` (stereo not drawn) was tested, and the cytotoxicity call was “inactive”.
For `C[C@@H]1CN([C@H](C)CO)C(=O)Cc2cc(NC(=O)NC3CCCCC3)ccc2O[C@H]1CN(C)Cc1ccc(C(=O)Nc2ccccc2N)cc1`, the cytotoxicity call was “inactive”.
`C[C@@H]1CN([C@H](C)CO)C(=O)c2cc(NC(=O)CCCN(C)C)ccc2O[C@H]1CN(C)Cc1ccc(Oc2ccccc2)cc1` was tested, and the cytotoxicity call was “active”.
`CCCCCOc1ccc(-c2cc(-c3ccc(C(=O)N[C@H]4C[C@@H](O)[C@@H](O)NC(=O)[C@H]5[C@@H](O)[C@@H](C)CN5C(=O)[C@H]([C@@H](O)CC(N)=O)NC(=O)[C@H]([C@@H](O)[C@@H](O)c5ccc(O)c(OS(=O)(=O)O)c5)NC(=O)[C@H]5C[C@@H](O)CN5C(=O)[C@H]([C@@H](C)O)NC4=O)cc3)no2)cc1` was tested, and the cytotoxicity call was “inactive”.
For `Cc1ccc(S(=O)(=O)Nc2ccc3c(c2)C(=O)N([C@@H](C)CO)C[C@H](C)[C@@H](CN(C)C(=O)NC2CCCCC2)OCCCC[C@@H](C)O3)cc1`, the cytotoxicity call was “inactive”.
With `C[C@@H]1CC=CC[C@H](c2ccc3c(c2)OCO3)NC(=O)[C@@H](Cc2ccccc2)N(C)C(=O)c2ccccc2O1` the cytotoxicity call was “active”.
In the case of `C[C@H]1CN([C@@H](C)CO)C(=O)Cc2cc(NC(=O)Nc3ccc(C(F)(F)F)cc3)ccc2O[C@H]1CN(C)Cc1ccc2c(c1)OCO2`, the cytotoxicity call was “inactive”.
For `C[C@@H]1CN([C@H](C)CO)C(=O)Cc2cc(NC(=O)Cn3cnnn3)ccc2O[C@@H]1CN(C)Cc1ccc(C(=O)Nc2ccccc2N)cc1`, the cytotoxicity call was “inactive”.
In the case of `CNS(=O)(=O)c1ccc(Cl)c(C(N)=O)c1`, the cytotoxicity call was “inactive”.
`Cc1cncc2cccc(S(=O)(=O)N[C@H]3CN[C@H](COC(=O)NCCOCCOCCN)C3)c12` was tested, and the cytotoxicity call was “inactive”.
In the case of `O=C(O)CNc1ncccc1O`, the cytotoxicity call was “inactive”.
`Cc1ccc(S(=O)(=O)Nc2ccc3c(c2)C(=O)N([C@H](C)CO)C[C@H](C)[C@@H](CN(C)Cc2ccc4c(c2)OCO4)OCCCC[C@H](C)O3)cc1` was tested, and the cytotoxicity call was “inactive”.
With `C[C@@H]1CN([C@H](C)CO)C(=O)c2cc(NC(=O)NC3CCCCC3)ccc2O[C@@H](C)CCCCO[C@@H]1CN(C)C(=O)Nc1ccc(F)cc1` the cytotoxicity call was “inactive”.
`NC[C@H]1CN(Cc2ccc(F)cc2)CCO1` was tested, and the cytotoxicity call was “inactive”.
For `CCCN1CCC2(CC1)NC(=O)N(CC(=O)N1CCN(C(=O)OCC)CC1)C2=O`, the cytotoxicity call was “inactive”.
For `O=c1[nH]c2ccccc2c2ccccc12`, the cytotoxicity call was “inactive”.
In the case of `Oc1ccc2ccccc2c1` [beta-NAPHTHOL ], the cytotoxicity call was “active”.
With `C[C@@H]1CN([C@H](C)CO)C(=O)c2cc(NC(=O)CCCCCC(=O)Nc3ccccc3N)ccc2O[C@@H]1CN(C)Cc1ccc(Cl)c(Cl)c1` the cytotoxicity call was “inactive”.
In the case of `C[C@@H]1CCCCO[C@H](CN(C)S(=O)(=O)c2ccccc2)[C@@H](C)CN([C@H](C)CO)C(=O)c2cc(NC(=O)Nc3ccccc3)ccc2O1`, the cytotoxicity call was “inactive”.
For `CCOP(=O)(CC(=O)O[C@H]1[C@@H]2OC(=O)[C@@H](Cc3ccc4ccccc4c3)C/C=C\C[C@H](Cc3ccc4ccccc4c3)C(=O)O[C@H]2[C@@H](OC)O[C@@H]1COC(=O)NCCCCCC(=O)NO)OCC`, the cytotoxicity call was “inactive”.
With `C[C@@H]1CN([C@@H](C)CO)C(=O)c2c(c3ccccc3n2C)-c2ccccc2CO[C@H]1CN(C)Cc1ccc(C(F)(F)F)cc1` the cytotoxicity call was “inactive”.
For `O=C(CN1CCOCC1)N[C@H]1CC[C@H](CCn2cc(C3CC3)nn2)O[C@@H]1CO`, the cytotoxicity call was “inactive”.
`C[C@@H]1CCCCO[C@@H](CN(C)C(=O)CCC(F)(F)F)[C@@H](C)CN([C@H](C)CO)C(=O)c2cc(NC(=O)Nc3ccccc3)ccc2O1` was tested, and the cytotoxicity call was “inactive”.
With `C[C@H]1CCCCO[C@H](CN(C)Cc2ccc(C(=O)O)cc2)[C@@H](C)CN([C@@H](C)CO)C(=O)c2cc(NC(=O)Cc3ccccc3)ccc2O1` the cytotoxicity call was “inactive”.
With `COc1ccc(CN(C)C[C@H]2Oc3ccc(NC(=O)Nc4cccc5ccccc45)cc3C(=O)N([C@@H](C)CO)C[C@@H]2C)cc1` the cytotoxicity call was “inactive”.
`CO[C@@H]1CN(C)C(=O)c2ccc(NC(=O)NC(C)C)cc2OC[C@H](C)N(Cc2ccc(-c3ccccn3)cc2)C[C@@H]1C` was tested, and the cytotoxicity call was “inactive”.
With `CN(C)C(=O)C[C@@H]1CC[C@@H]2[C@@H](COc3ccc(NS(=O)(=O)c4cccc(F)c4)cc3C(=O)N2C)O1` the cytotoxicity call was “inactive”.
For `CO[C@@H]1CN(C)C(=O)c2ccc(NC(=O)c3ccc(F)cc3)cc2OC[C@H](C)N(C(=O)CN(C)C)C[C@@H]1C`, the cytotoxicity call was “inactive”.
In the case of `C=CCC[C@H](Cc1ccc(F)cc1)C(=O)OC[C@H](Cc1c[nH]c2ccccc12)NC(=O)[C@H](CC=C)CC(=O)N(CCO)Cc1ccccc1`, the cytotoxicity call was “inactive”.
`CC(C)NC(=O)Nc1ccc2c(c1)C(=O)N([C@H](C)CO)C[C@@H](C)[C@@H](CN(C)Cc1ccc(C(F)(F)F)cc1)OCCCC[C@@H](C)O2` was tested, and the cytotoxicity call was “inactive”.
For `C[C@@H]1CN([C@@H](C)CO)C(=O)c2cccc(NC(=O)C3CCCCC3)c2O[C@@H]1CN(C)S(=O)(=O)c1cn(C)cn1`, the cytotoxicity call was “inactive”.
For `O=C(Cc1ccc2c(c1)OCO2)N[C@@H]1CCNC[C@H]1O`, the cytotoxicity call was “inactive”.
For `C[C@H](CO)N1C[C@H](C)[C@@H](CN(C)Cc2ccc(C(=O)O)cc2)Oc2c(NC(=O)c3cnccn3)cccc2C1=O`, the cytotoxicity call was “inactive”.
With `CCN(CC)CCOC(=O)C(Cc1cccc2ccccc12)CC1CCCO1.O=C(O)C(=O)O` (stereo not drawn) the cytotoxicity call was “active”.
In the case of `Oc1ccc2ccccc2c1`, the cytotoxicity call was “inactive”.
With `C[C@@H]1CN([C@H](C)CO)C(=O)c2cc(NC(=O)CCC(F)(F)F)ccc2O[C@H]1CN(C)Cc1ccc(-c2ccccc2)cc1` the cytotoxicity call was “active”.
In the case of `Cc1noc(C)c1NC(=O)N(C)C[C@@H]1Oc2c(NC(=O)c3ccc(-c4nccs4)cc3)cccc2C(=O)N([C@@H](C)CO)C[C@@H]1C`, the cytotoxicity call was “inactive”.
